From PubChem BioAssay (NCI)
Compounds without any hit were thinned out: in the full panel of roughly 83,000, 20% have a hit.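 In brief: 96-well plates, 48 h treatment, single concentration, percent growth endpoint.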

Columns and labels:
Assay in all cases: NCI-60 one-dose screen, 48 h (100 = growth as untreated, 0 = no growth, -100 = all killed)
Conditions in all cases: 10 µM unless noted; active means growth percent below 10; inactive means the rest
NCI-H226 lung = test system: NCI-H226 lung
NCI-H322M lung = test system: NCI-H322M lung
HOP-62 NSCLC = test system: HOP-62 NSCLC
NCI-H460 lung = test system: NCI-H460 lung
HOP-92 NSCLC = test system: HOP-92 NSCLC
NCI-H522 lung = test system: NCI-H522 lung
A549/ATCC NSCLC = test system: A549/ATCC NSCLC
786-0 renal = test system: 786-0 renal
COLO 205 colon = test system: COLO 205 colon
DU-145 prostate = test system: DU-145 prostate
K-562 leukemia = test system: K-562 leukemia
MALME-3M melanoma = test system: MALME-3M melanoma
MDA-MB-231 breast = test system: MDA-MB-231 breast
RXF 393 renal = test system: RXF 393 renal
SF-268 CNS = test system: SF-268 CNS
SF-295 CNS = test system: SF-295 CNS
SF-539 CNS = test system: SF-539 CNS
UACC-257 melanoma = test system: UACC-257 melanoma
M14 melanoma = test system: M14 melanoma

Measured: growth

CCCCCCCCCCCCNC(=S)N/N=C/c1ccccc1O
inactive: NCI-H226 lung 69.2% | NCI-H322M lung 83.5% | HOP-62 NSCLC 74% | NCI-H460 lung 49.6% | HOP-92 NSCLC 84.2% | NCI-H522 lung 78.1% | A549/ATCC NSCLC 95.6% | 786-0 renal 89.5% | COLO 205 colon 33.1% | DU-145 prostate 68.1% | K-562 leukemia 61.2% | MALME-3M melanoma 98.9% | MDA-MB-231 breast 78.8% | RXF 393 renal 107% | SF-268 CNS 65.5% | SF-295 CNS 70.7% | SF-539 CNS 85.4% | UACC-257 melanoma 98.2% | M14 melanoma 78.1%

O=C(CCN1CCCCC1)c1ccc2ccccc2c1
inactive: NCI-H226 lung 92.2% | NCI-H322M lung 98.4% | HOP-62 NSCLC 108% | NCI-H460 lung 103% | HOP-92 NSCLC 92.8% | NCI-H522 lung 93.5% | A549/ATCC NSCLC 102% | 786-0 renal 111% | COLO 205 colon 112% | DU-145 prostate 98.6% | K-562 leukemia 111% | MALME-3M melanoma 106% | MDA-MB-231 breast 102% | RXF 393 renal 102% | SF-268 CNS 98.2% | SF-295 CNS 99.4% | SF-539 CNS 108% | UACC-257 melanoma 98.5% | M14 melanoma 107%

COc1cc(C)cc2oc3oc(=O)c(-c4nc5ccccc5s4)cc3c(=O)c12
inactive: NCI-H226 lung 87.5% | NCI-H322M lung 90% | HOP-62 NSCLC 91.6% | NCI-H460 lung 84.1% | HOP-92 NSCLC 76.1% | NCI-H522 lung 95.7% | A549/ATCC NSCLC 109% | 786-0 renal 105% | COLO 205 colon 110% | DU-145 prostate 98.8% | K-562 leukemia 99.8% | MALME-3M melanoma 94% | MDA-MB-231 breast 95.1% | RXF 393 renal 77.5% | SF-268 CNS 96.6% | SF-295 CNS 98.9% | SF-539 CNS 83.7% | UACC-257 melanoma 109% | M14 melanoma 99%

O=C1COCCN1c1ccc(Nc2nc(Cl)nc(N3CCOCC3)n2)cc1
inactive: NCI-H226 lung 87.5% | NCI-H322M lung 93.3% | HOP-62 NSCLC 97.9% | NCI-H460 lung 108% | HOP-92 NSCLC 85.8% | NCI-H522 lung 68.2% | A549/ATCC NSCLC 95.8% | 786-0 renal 104% | COLO 205 colon 102% | DU-145 prostate 102% | K-562 leukemia 100% | MALME-3M melanoma 96.3% | MDA-MB-231 breast 103% | RXF 393 renal 92.4% | SF-268 CNS 99.4% | SF-295 CNS 94.4% | SF-539 CNS 96.5% | UACC-257 melanoma 98.2% | M14 melanoma 98.2%

CC1Cc2ccc(OCCN(C)C)cc2C1=O (configuration not stated)
inactive: NCI-H226 lung 99% | NCI-H322M lung 97.8% | HOP-62 NSCLC 96.4% | NCI-H460 lung 105% | HOP-92 NSCLC 82.1% | NCI-H522 lung 106% | A549/ATCC NSCLC 88.9% | 786-0 renal 101% | COLO 205 colon 105% | DU-145 prostate 107% | K-562 leukemia 100% | MALME-3M melanoma 108% | MDA-MB-231 breast 112% | RXF 393 renal 110% | SF-268 CNS 103% | SF-295 CNS 99.6% | SF-539 CNS 99.5% | UACC-257 melanoma 80% | M14 melanoma 99.4%

CNc1cc(C(=O)O)nc(NC)n1
inactive: NCI-H226 lung 98.8% | NCI-H322M lung 95.7% | HOP-62 NSCLC 103% | NCI-H460 lung 99.2% | HOP-92 NSCLC 87.1% | NCI-H522 lung 97.1% | A549/ATCC NSCLC 101% | 786-0 renal 105% | COLO 205 colon 105% | DU-145 prostate 103% | K-562 leukemia 101% | MALME-3M melanoma 95.6% | MDA-MB-231 breast 93.1% | RXF 393 renal 96% | SF-268 CNS 100% | SF-295 CNS 100% | SF-539 CNS 94.6% | UACC-257 melanoma 94.4% | M14 melanoma 92.7%

COC(=O)c1cc2c(=O)[nH]cc3c2c(n1)CCC3
inactive: NCI-H226 lung 112% | NCI-H322M lung 108% | HOP-62 NSCLC 97.4% | NCI-H460 lung 101% | HOP-92 NSCLC 76.8% | NCI-H522 lung 102% | A549/ATCC NSCLC 101% | 786-0 renal 101% | COLO 205 colon 106% | DU-145 prostate 116% | K-562 leukemia 99.3% | MALME-3M melanoma 99.3% | MDA-MB-231 breast 106% | RXF 393 renal 100% | SF-268 CNS 100% | SF-295 CNS 112% | SF-539 CNS 97.3% | UACC-257 melanoma 102% | M14 melanoma 104%

COc1cc(-c2nc(SCCC(C)C)nc(Nc3ccccc3)c2C#N)cc(OC)c1OC
inactive: NCI-H226 lung 101% | NCI-H322M lung 103% | HOP-62 NSCLC 114% | NCI-H460 lung 101% | HOP-92 NSCLC 86.8% | NCI-H522 lung 80.6% | A549/ATCC NSCLC 91.5% | 786-0 renal 91.7% | COLO 205 colon 99.1% | DU-145 prostate 97.1% | K-562 leukemia 93.7% | MALME-3M melanoma 104% | MDA-MB-231 breast 59.8% | RXF 393 renal 114% | SF-268 CNS 95.9% | SF-295 CNS 100% | SF-539 CNS 96.2% | UACC-257 melanoma 107% | M14 melanoma 100%
